From the supplement of paper PMC4709259 come the findings set out here.

The structures appear in SMILES notation. Structures can show the parent of a compound that is named as a salt. ± gives the standard deviation.

Assay [1] relates to Jurkat. Briefly: mean cell size (FSC-A) relative to DMSO control (fraction of control); higher = larger cells. As to conditions: 48 h. Summed up: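 Jurkat cells seeded at 600 cells/µl were incubated 1 h, then exposed for 48h to the Enzo Screen-Well FDA Approved Drug Library v2.0 at 25µM in 0.9% (v/v) final DMSO. Drugs that cut counts below 20% of controls were diluted 10-fold and retested, down to 25nM. Cell count and mean cell size (forward scatter area) were read on an Accuri C6 flow cytometer, relative to solvent-only controls. Plates held 6-12 controls; values are means of 3 biological replicates.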

Assay [2] has as its system Jurkat. Briefly: cell count relative to DMSO control (fraction of control); higher = more cells (less growth inhibition). To be noted: 48 h.

As to `O=C1NC(=O)C(c2ccccc2)(c2ccccc2)N1` [Phenytoin] (concentration: 25 µM), the mean cell size in the assay with Jurkat [1] was determined as 0.978 ± 0.042. In the assay with Jurkat [2], this molecule had a cell count of 0.74 ± 0.12.
Taken in the same sequence, the figures for `CCCCCCCCCCC[C@@H](C[C@@H]1OC(=O)[C@H]1CCCCCC)OC(=O)[C@H](CC(C)C)NC=O` [Orlistat (Tetrahydrolipstatin)] (concentration: 25 µM) were 0.808 ± 0.043 and 0.355 ± 0.074.
In the assay on Jurkat [1], `C=C(CC)C(=O)c1ccc(OCC(=O)O)c(Cl)c1Cl` [Ethacrynic Acid] (concentration: 25 µM) displayed a mean cell size of 0.924 ± 0.015. This molecule also had a cell count in the assay with Jurkat [2] of 0.453 ± 0.058.
As to `CC(C)[C@H]1CC[C@H](C(=O)N[C@H](Cc2ccccc2)C(=O)O)CC1` [Nateglinide] (concentration: 25 µM), the mean cell size in the assay with Jurkat [1] is 0.966 ± 0.063. The same molecule registered a cell count in the assay on Jurkat [2] of 0.883 ± 0.14.
In the same order, the values of `Nc1nc2c(ncn2COCCO)c(=O)[nH]1` [Acyclovir (Acycloguanosine) Zovirax] (concentration: 25 µM) are 0.977 ± 0.028 and 0.842 ± 0.022.
Taken in the same sequence, the figures for `O=C(O)c1cc(=O)c2c(OCC(O)COc3cccc4oc(C(=O)O)cc(=O)c34)cccc2o1` [Cromolyn·Na (Disodium Cromoglycate)] (concentration: 25 µM) were 0.9231 ± 0.0045 and 1.05 ± 0.096.
In the same order, the values of `O=C(c1ccc(OCCN2CCCCC2)cc1)c1c(-c2ccc(O)cc2)sc2cc(O)ccc12` [Raloxifene·HCl] (concentration: 25 µM) are 0.891 ± 0.016 and 0.675 ± 0.044.
Regarding `COc1ccc2[nH]c([S+]([O-])Cc3ncc(C)c(OC)c3C)nc2c1` (stereo unspecified) [Omeprazole] (concentration: 25 µM), in the assay with Jurkat [1], the mean cell size amounted to 0.946 ± 0.035. In the assay on Jurkat [2], the cell count came out at 0.946 ± 0.083.
Regarding `CCCCC(=O)N(Cc1ccc(-c2ccccc2-c2nnn[nH]2)cc1)[C@H](C(=O)O)C(C)C` [Valsartan] (concentration: 25 µM), the mean cell size in the assay with Jurkat [1] is 0.9682 ± 0.0072. The same molecule showed a cell count in the assay with Jurkat [2] of 0.976 ± 0.11.
Taken in the same sequence, the figures for `CC(C)c1nc(N(C)S(C)(=O)=O)nc(-c2ccc(F)cc2)c1/C=C/[C@@H](O)C[C@@H](O)CC(=O)O` [Rosuvastatin Calcium] (concentration: 25 µM) were 1.19 ± 0.041 and 0.689 ± 0.065.
In the same order, the values of `Cc1cn([C@H]2C[C@H](N=[N+]=[N-])[C@@H](CO)O2)c(=O)[nH]c1=O` [Zidovudine (3'-Azido-3'-Deoxythymidine)] (concentration: 25 µM) are 1.03 ± 0.025 and 0.714 ± 0.027.
In the case of `Cc1nc2n(c(=O)c1CCN1CCC(c3noc4cc(F)ccc34)CC1)CCCC2` [Risperidone] (concentration: 25 µM), the mean cell size with Jurkat [1] was found to be 0.95 ± 0.051. For the same molecule, in the assay with Jurkat [2], the cell count worked out at 0.809 ± 0.13.
In the same order, the values of `CCc1ccc(CCOc2ccc(CC3SC(=O)NC3=O)cc2)nc1` (stereo unspecified) [Pioglitazone·HCl] (concentration: 25 µM) are 0.966 ± 0.039 and 0.906 ± 0.16.
In turn, `N[C@@H](Cc1cc(I)c(Oc2cc(I)c(O)c(I)c2)c(I)c1)C(=O)O` [Levothyroxine·Na] (concentration: 25 µM) had a mean cell size in the assay on Jurkat [1] of 1.02 ± 0.059. This molecule also yielded a cell count in the assay on Jurkat [2] of 0.808 ± 0.087.
In the same order, the values of `O=C(O)CCNC(=O)c1ccc(/N=N/c2ccc(O)c(C(=O)O)c2)cc1` [Balsalazide] (concentration: 25 µM) are 0.964 ± 0.013 and 0.669 ± 0.047.
In the assay with Jurkat [1], `NC(N)=Nc1nc(CSCC/C(N)=N/S(N)(=O)=O)cs1` [Famotidine] (concentration: 25 µM) yielded a mean cell size of 0.979 ± 0.035. This molecule also gave a cell count in the assay with Jurkat [2] of 1.19 ± 0.12.
`COC(=O)[C@H]1[C@H]2C[C@@H]3c4[nH]c5cc(OC)ccc5c4CCN3C[C@H]2C[C@@H](OC(=O)c2cc(OC)c(OC)c(OC)c2)[C@@H]1OC` [Reserpine] (concentration: 25 µM) returned a mean cell size in the assay on Jurkat [1] of 0.988 ± 0.025. In the assay with Jurkat [2], this molecule returned a cell count of 0.616 ± 0.098.
In the same order, the values of `O=C1CCCC(=O)C1C(=O)c1ccc(C(F)(F)F)cc1[N+](=O)[O-]` [Nitisinone] (concentration: 25 µM) are 0.938 ± 0.017 and 0.936 ± 0.1.
In the same order, the values of `CCCCc1oc2ccccc2c1C(=O)c1cc(I)c(OCCN(CC)CC)c(I)c1` [Amiodarone·HCl] (concentration: 2.5 µM) are 1.05 ± 0.018 and 0.616 ± 0.12.
In the same order, the values of `CC(CN1c2ccccc2Sc2ccccc21)N(C)C` (stereo unspecified) [Promethazine·HCl] (concentration: 25 µM) are 0.994 ± 0.023 and 0.717 ± 0.16.
In the assay with Jurkat [1], `CCOC(=O)[C@H](CCc1ccccc1)N[C@@H](C)C(=O)N1Cc2ccccc2C[C@H]1C(=O)O` [Quinapril·HCl] (concentration: 25 µM) gave a mean cell size of 0.998 ± 0.022. For the same molecule, in the assay on Jurkat [2], the cell count turned out to be 1.01 ± 0.11.
The molecule `Nc1ccc(C(=O)O)c(O)c1` [4-Aminosalicylic Acid] (concentration: 25 µM) yielded a mean cell size with Jurkat [1] of 0.914 ± 0.016. The cell count in the assay with Jurkat [2] turned out to be 0.844 ± 0.14.
In the same order, the values of `CC(=O)OCC[N+](C)(C)C` [Acetylcholine Chloride] (concentration: 25 µM) are 0.999 ± 0.056 and 0.68 ± 0.19.
In the assay with Jurkat [1], `CN1C(CCl)Nc2cc(Cl)c(S(N)(=O)=O)cc2S1(=O)=O` (stereo unspecified) [Methyclothiazide] (concentration: 25 µM) yielded a mean cell size of 0.982 ± 0.048. The cell count in the assay on Jurkat [2] is 0.633 ± 0.17.
Take `COC(=O)C1=C(C)NC(C)=C(C(=O)OC(C)C)C1c1cccc2nonc12` (stereo unspecified) [Isradipine] (concentration: 25 µM): the mean cell size in the assay with Jurkat [1] stood at 0.924 ± 0.03. The same molecule returned a cell count with Jurkat [2] of 1.13 ± 0.13.
Taken in the same sequence, the figures for `CCCN(CCC)CCc1cccc2c1CC(=O)N2` [Ropinirole·HCl] (concentration: 25 µM) were 0.974 ± 0.012 and 0.958 ± 0.1.
`CC1=C(C(=O)O)N2C(=O)[C@@H](NC(=O)[C@H](N)c3ccccc3)[C@H]2SC1` [Cephalexin Monohydrate] (concentration: 25 µM) came in with a mean cell size in the assay on Jurkat [1] of 0.9873 ± 0.0068. The molecule further showed a cell count with Jurkat [2] of 0.931 ± 0.068.
Taken in the same sequence, the figures for `Nc1nc2[nH]cnc2c(=S)[nH]1` [Thioguanine (6-Thioguanine)] (concentration: 25 µM) were 0.935 ± 0.045 and 1.09 ± 0.061.
In the case of `CC(C)C[C@H](NC(=O)[C@@H](Cc1c[nH]c2ccccc12)NC(=O)[C@H](Cc1ccc(O)cc1)NC(=O)[C@H](CO)NC(=O)[C@H](Cc1c[nH]c2ccccc12)NC(=O)[C@H](Cc1cnc[nH]1)NC(=O)[C@@H]1CCC(=O)N1)C(=O)N[C@@H](CCCN=C(N)N)C(=O)N1CCC[C@H]1C(=O)NCC(N)=O` [Triptorelin Acetate] (concentration: 25 µM), the mean cell size in the assay with Jurkat [1] stood at 0.997 ± 0.014. Also, in the assay with Jurkat [2], the cell count was found to be 0.458 ± 0.081.
In the same order, the values of `Clc1ccc(C(Cn2ccnc2)OCc2csc3c(Cl)cccc23)c(Cl)c1` (stereo unspecified) [Sertaconazole] (concentration: 25 µM) are 1.04 ± 0.05 and 0.801 ± 0.11.
In the same order, the values of `O=c1[nH]c(=O)n([C@H]2C[C@H](O)[C@@H](CO)O2)cc1F` [Floxuridine] (concentration: 25 nM) are 1.06 ± 0.063 and 0.178 ± 0.096.
Taken in the same sequence, the figures for `CC(C)(C)NCC(O)c1cc(O)cc(O)c1` (stereo unspecified) [Terbutaline Hemisulfate] (concentration: 25 µM) were 0.92 ± 0.066 and 0.503 ± 0.057.
In the case of `COc1cccc2c1C(=O)c1c(O)c3c(c(O)c1C2=O)C[C@@](O)(C(=O)CO)C[C@@H]3O[C@H]1C[C@H](N)[C@@H](O)[C@H](C)O1` [Epirubicin·HCl] (concentration: 250 nM), in the assay on Jurkat [1], the mean cell size is 1.42 ± 0.022. This molecule also gave a cell count in the assay on Jurkat [2] of 0.206 ± 0.052.
With `Cc1c(OCC(F)(F)F)ccnc1C[S+]([O-])c1nc2ccccc2[nH]1` (stereo unspecified) [Lansoprazole] (concentration: 25 µM), the mean cell size in the assay with Jurkat [1] was 0.927 ± 0.027. This molecule yielded a cell count in the assay with Jurkat [2] of 0.617 ± 0.01.
In the same order, the values of `CCOC(=O)[C@H](CCc1ccccc1)N[C@@H](C)C(=O)N1CCC[C@H]1C(=O)O` [Enalapril] (concentration: 25 µM) are 1.01 ± 0.029 and 0.733 ± 0.042.
In the same order, the values of `CCc1nc(N)nc(N)c1-c1ccc(Cl)cc1` [Pyrimethamine] (concentration: 25 µM) are 0.959 ± 0.018 and 0.2 ± 0.033.
In the same order, the values of `Cc1ccc(Nc2nccc(N(C)c3ccc4c(C)n(C)nc4c3)n2)cc1S(N)(=O)=O` [Pazopanib·HCl] (concentration: 25 µM) are 0.9554 ± 0.0092 and 0.772 ± 0.12.
In turn, `CN(C)CCOC(=O)C(c1ccccc1)C1(O)CCCC1` (stereo unspecified) [Cyclopentolate] (concentration: 25 µM) yielded a mean cell size in the assay on Jurkat [1] of 0.996 ± 0.057. In the assay with Jurkat [2], this molecule had a cell count of 0.596 ± 0.08.
In the same order, the values of `Cc1cc(C(=O)NNCc2ccccc2)no1` [Isocarboxazid] (concentration: 25 µM) are 0.965 ± 0.057 and 0.735 ± 0.1.
In the same order, the values of `CC(C)(C)NC(=O)[C@H]1CC[C@H]2[C@@H]3CC[C@H]4NC(=O)C=C[C@]4(C)[C@H]3CC[C@]12C` [Finasteride] (concentration: 25 µM) are 0.978 ± 0.046 and 0.684 ± 0.12.
Taken in the same sequence, the figures for `NC12CC3CC(CC(C3)C1)C2` [Amantadine·HCl] (concentration: 25 µM) were 1.01 ± 0.058 and 0.749 ± 0.17.
The molecule `CCCCCCCCCCCCCCCC(=O)O[C@@H]1[C@@H](O)[C@@H](O)[C@@H]([C@H](NC(=O)[C@@H]2C[C@@H](CCC)CN2C)[C@H](C)Cl)O[C@@H]1SC` [Clindamycin Palmitate·HCl] (concentration: 25 µM) displayed a mean cell size in the assay with Jurkat [1] of 1 ± 0.044. Besides, the cell count in the assay with Jurkat [2] stood at 0.725 ± 0.025.
Taken in the same sequence, the figures for `CC(=O)Oc1ccc(C(c2ccc(OC(C)=O)cc2)c2ccccn2)cc1` [Bisacodyl] (concentration: 25 µM) were 0.915 ± 0.013 and 0.813 ± 0.09.
